# Active and inactive are the calls of the source. Unless noted, no stated cut-off is given here; in the data, active means inhibition above about 80%; inactive means the rest.
# Key:
# [1] = growth inhibition, single agent or in combination, cell-based, chromothripsis tumors, cisplatin or BGB combos (AID 1671449); conditions: LFS_MB_P medulloblastoma cells;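 further: cells exposed for 96 hours; 0% = vehicle DMSO and 100% = killing by high DMSO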
# [2] = growth inhibition, single agent and combos, cell-based, chromothripsis tumors, cisplatin or BGB combos (AID 1671450); conditions: HDN33 neuroblastoma cells, stronger effect = higher value;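 further: cells exposed to compound for four days; 0% = vehicle DMSO and 100% = cell killing by high DMSO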
# [3] = growth inhibition, single agents and combos, ICB984, cell-based, cisplatin or BGB combos, synergistic combos for chromothripsis tumors (AID 1671451; call rule not given here;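 further: cells exposed for 96 hours before readout; 0% = vehicle DMSO and 100% = killing by high DMSO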); conditions: ICB984 medulloblastoma cells, drug combinations, stronger effect = higher value
# [4] = growth inhibition, single agents and combos, LFS_MB_1R, cell-based, cisplatin or BGB combos, synergistic combos for chromothripsis tumors (AID 1671452); conditions: LFS_MB_1R medulloblastoma cells, stronger effect = higher value;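 further: cells exposed for 96 hours before readout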
# [5] = growth inhibition, single agents and combos, HTB85, cell-based, BGB or cisplatin IC20 combos, synergistic combos for chromothripsis tumors (AID 1671453); conditions: HTB85 osteosarcoma cells, drug combinations, stronger effect = higher value;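 further: cells exposed for 96 hours before readout; 0% = vehicle DMSO and 100% = high DMSO killing control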
# [6] = growth inhibition, single agents and combos, CRL2098, cell-based, BGB or cisplatin IC20 combos, synergistic combos for chromothripsis tumors (AID 1671454); conditions: CRL2098 osteosarcoma cells, drug combinations, stronger effect = higher value;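 further: cells exposed for 96 h before readout; 0% = vehicle DMSO and 100% = killing by high DMSO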
# [7] = growth inhibition, single agents and combos, HD-MB03, cell-based, BGB or cisplatin IC20 combos, synergistic combos for chromothripsis tumors (AID 1671455; in the data active means inhibition above about 83%;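 further: 0% = vehicle DMSO and 100% = high DMSO as cytotoxic control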); conditions: HD-MB03 medulloblastoma cells, stronger effect = higher value
# [8] = growth inhibition, single agents and combos, UWB1.289, cell-based, BGB or cisplatin combos, synergistic combos for chromothripsis tumors (AID 1671456); conditions: UWB1.289 ovarian carcinoma cells, stronger effect = higher value;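 further: cells exposed to compound for four days; 0% = vehicle DMSO and 100% = killing by high DMSO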
# [9] = growth inhibition, single agents and combos, LFS_MB_2R, cell-based, cisplatin combos, synergistic combos for chromothripsis tumors (AID 1671457); conditions: LFS_MB_2R medulloblastoma cells, stronger effect = higher value;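 further: cells exposed to compound for four days before readout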
# [10] = growth inhibition, MDA-MB-436, cell-based, BGB or cisplatin combos, synergistic combos for chromothripsis tumors (AID 1671458; call rule not given here;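 further: cells exposed for 96 hours; 0% = vehicle DMSO and 100% = killing by high DMSO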); conditions: MDA-MB-436 breast carcinoma growth inhibition, drug combinations, stronger effect = higher value
# [11] = UWB1.289_BRCA1 ovarian cancer growth, cell-based, BGB or cisplatin combinations (AID 1671459); conditions: UWB1.289 BRCA1 ovarian carcinoma, drug combinations, stronger effect = higher value
# [12] = drug combination toxicity in non-malignant astrocytes – cell-based, BGB or cisplatin IC20 combos, cytotoxicity control for chromothriptic childhood tumor combination screen (AID 1671460); conditions: Human astrocytes, viability inhibition, drug combinations, at 0.5 µM, stronger effect = higher value;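 further: cells exposed to compounds for 96 hours before viability readout; 0% = vehicle and 100% = killing control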
# [13] = BT084 cell growth, single and combined drugs, ICGC_MB145, cisplatin and BGB IC40 combos (AID 1671461); conditions: BT084 medulloblastoma cells, drug combinations, stronger effect = higher value;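 further: cells exposed to drugs for 96 hours; 0% = vehicle DMSO and 100% = high DMSO full killing control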
# [14] = RCMB18 cell growth, single agent and combined, cisplatin and BGB IC40 combos (AID 1671462); conditions: RCMB18 medulloblastoma cells, stronger effect = higher value;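 further: cells exposed to compound for four days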
# [15] = CRL1545 cell growth, single agent and combined, cisplatin and BGB IC20 combos (AID 1671464); conditions: CRL1545 osteosarcoma cells, stronger effect = higher value;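 further: cells exposed to compound for 96 hours before readout; 0% = vehicle DMSO and 100% = high DMSO killing control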
# [16] = galactose survival enhancers in mitochondrial complex I cybrids – cell-based, galactose medium, ATP luminescence, primary screen (AID 1645843;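 active means z-score of at least 1.8 in each of two replicates, scored against plate mean and spread of sample wells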;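 further: positive z means more ATP and so rescue of galactose-driven cybrid death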); conditions: complex I mutant cybrid cells, 72 h, stronger effect = higher value
# [17] = measured here: combination with BGB IC40, at 0.05 µM
# [18] = measured here: with BGB IC20 combination, at 0.5 µM
# [19] = measured here: with cisplatin IC20 combination, at 0.5 µM
# [20] = measured here: combination with cisplatin, at 0.5 µM
# [21] = measured here: combination with cisplatin, at 5 µM
compound,measurement,setting,value
NC(=O)c1cccc2[nH]c(-c3ccc(C4CCCN4)cc3F)nc12 (centres undefined),inhibition,"[1]; at 0.5 µM, stronger effect = higher value",19.3% (inactive)
same,inhibition,"[1]; measured here: combination with BGB IC20, at 0.005 µM",7.36%
same,inhibition,"[1]; measured here: combination with BGB IC40, at 0.005 µM",-24.3%
same,inhibition,[1]; [17],1.68%
same,inhibition,"[1]; measured here: combination with cisplatin, at 0.5 µM, stronger effect = higher value",52.8%
same,inhibition,"[1]; measured here: combination with cisplatin, at 5 µM, stronger effect = higher value",58.1%
same,inhibition,"[2]; BGB combo, at 5 µM",54.3%
same,inhibition,[2]; at 0.5 µM,15.5% (inactive)
same,inhibition,"[2]; cisplatin combo, at 5 µM",60.1%
same,inhibition,[2]; [18],22.6%
same,inhibition,[2]; [19],10.8%
same,inhibition,"[2]; single agent, at 5 µM",54.9%
same,inhibition,"[3]; BGB IC20 combo, at 0.005 µM",3.69%
same,inhibition,"[3]; BGB IC40 combo, at 0.005 µM",-38.8%
same,inhibition,"[3]; BGB IC40 combo, at 0.05 µM",41.6%
same,inhibition,[3]; at 0.5 µM,-20.7% (inactive)
same,inhibition,"[3]; cisplatin combo, at 0.05 µM",39.3%
same,inhibition,"[3]; cisplatin combo, at 0.5 µM",-35.8%
same,inhibition,"[3]; cisplatin combo, at 5 µM",-28.7%
same,inhibition,"[3]; measured here: 5 uM single agent, at 5 µM",-6.58%
same,inhibition,[4]; at 0.5 µM,-15.8% (inactive)
same,inhibition,[4]; [17],-15.1%
same,inhibition,[4]; [20],-24.3%
same,inhibition,[4]; [21],48.8%
same,inhibition,[5]; at 0.5 µM,6.65% (inactive)
same,inhibition,"[5]; measured here: with BGB IC20, at 0.5 µM",0.81%
same,inhibition,"[5]; measured here: with BGB IC20, at 5 µM",37.8%
same,inhibition,"[5]; measured here: with cisplatin IC20, at 0.5 µM",2.33%
same,inhibition,"[5]; measured here: with cisplatin IC20, at 5 µM",51.1%
same,inhibition,"[5]; single agent, at 5 µM",52.6%
same,inhibition,[6]; at 0.5 µM,-18.9% (inactive)
same,inhibition,"[6]; measured here: combination with BGB at IC20, at 0.5 µM",-1.16%
same,inhibition,"[6]; measured here: combination with cisplatin at IC20, at 0.5 µM",-8.89%
same,inhibition,[7]; at 0.5 µM,7.06% (inactive)
same,inhibition,"[7]; measured here: combo with BGB at IC20, at 0.5 µM",1.45%
same,inhibition,"[7]; measured here: combo with cisplatin at IC20, at 0.5 µM",11.4%
same,inhibition,[8]; at 0.5 µM,9.31% (inactive)
same,inhibition,"[8]; measured here: inhibition with BGB combination, at 0.05 µM",-4.89%
same,inhibition,"[8]; measured here: inhibition with cisplatin combination, at 0.05 µM",-21.6%
same,inhibition,[9]; at 0.5 µM,-11.1% (inactive)
same,inhibition,[9]; [20],-12.4%
same,inhibition,[9]; [21],48.1%
same,inhibition,[10]; at 0.5 µM,12.2% (inactive)
same,inhibition,"[10]; measured here: BGB combination, at 0.5 µM",-1.6%
same,inhibition,"[10]; measured here: BGB combination, at 5 µM",34.2%
same,inhibition,"[10]; measured here: cisplatin combination, at 0.5 µM",12.5%
same,inhibition,"[10]; measured here: cisplatin combination, at 5 µM",56.6%
same,inhibition,"[11]; BGB combination, concentration series, at 5 µM",55.7%
same,inhibition,[11]; at 0.5 µM,12.5% (inactive)
same,inhibition,"[11]; cisplatin combination, concentration series, at 5 µM",69.9%
same,inhibition,[12],18.3% (inactive)
same,inhibition,[12]; measured here: combo with BGB IC20,32.5%
same,inhibition,[12]; measured here: combo with cisplatin IC20,12%
same,inhibition,[13]; at 0.5 µM,-17.4% (inactive)
same,inhibition,"[13]; cisplatin combination, at 0.5 µM",-7.13%
same,inhibition,"[13]; cisplatin combination, at 5 µM",41.8%
same,inhibition,"[13]; measured here: BGB IC40 combination 0.05 uM, at 0.05 µM",14.7%
same,inhibition,"[13]; single agent, at 5 µM",45%
same,inhibition,[14]; at 0.5 µM,-17.5% (inactive)
same,inhibition,"[14]; cisplatin combo, at 5 µM",55.7%
same,inhibition,"[14]; measured here: BGB IC40 combination, at 0.05 µM",-5.7%
same,inhibition,[14]; [20],-29.9%
same,inhibition,"[14]; single agent, at 5 µM",39.2%
same,inhibition,[15]; at 0.5 µM,-0.89% (inactive)
same,inhibition,[15]; [18],-14.3%
same,inhibition,[15]; [19],5.82%
same,inhibition,"[15]; single agent, at 0.05 µM",27.4%
same,inhibition,"[15]; single agent, at 5 µM",63.4%
Fc1cccc(-c2ccc(N3CCC(NC4CCNCC4)CC3)cc2)c1,z-score,[16],-1.3 (inactive)

# Source: PubChem BioAssay
